These compounds were tested on Plasmodium falciparum (assay: GSK_TCMDC: Inhibition of Plasmodium falciparum 3D7 in whole red blood cells, using parasite LDH activity as an index of growth. Test compounds present at 2uM).
Format: functional

SMILES	Inhibition [%]
COc1cccc(C(=O)C2CC2CN(C)CC(O)c2cc(C)c(OC)cc2C)c1.O=C(O)C(F)(F)F (stereo not given)	88
O=C(Nc1cccc(-c2ccc(-c3nc4ccccc4[nH]3)cc2)c1)c1cnn2cccnc12	87
CC(C)CNCc1cccc(-c2cccc(CNc3ccc4ncccc4c3)c2)c1.O=C(O)C(F)(F)F	92
Cc1cccc2nc(-c3cccc(-c4ccc(NC(=O)Cc5ccon5)cc4)c3)[nH]c12	87
CCOc1cc(C=NNc2nc(C)cc(-n3nc(C)cc3C)n2)ccc1O	93
COc1cc(Nc2nccc(N3CCC(NC(=O)C4COc5ccccc5O4)C3)n2)cc(OC)c1OC (stereo not given)	90
COc1cc(NC(=O)c2sc(-c3ccc(Cl)cc3)cc2NC(=O)c2cccc(N(C)C)c2)ccc1OCCN1CCCC1	99
Cl.Oc1ccc2[nH]c(-c3cccs3)nc2c1CN1CCC(N2CCCC2)CC1	100
CC1CCCN1Cc1cccc(-c2ccc(C(=O)NCCOc3ccccc3)s2)c1.O=C(O)C(F)(F)F (stereo not given)	83
Cl.N=c1n(CCN2CCCCC2)c2ccccc2n1CC(O)c1ccc(Cl)c(Cl)c1 (stereo not given)	97
Cc1cccc2nc(-c3ccc(-c4cccc(NC(=O)C(=O)c5cccn5C)c4)cc3)[nH]c12	98
CN1CCN(Cc2nc(-c3ccc4c(Nc5ccc(F)c(O)c5)ccnc4c3)cs2)CC1	100
O=C(NC1CCCCCC1)[C@@H]1CCCN1C(=O)c1ccc(O)c(-c2ccc(Cl)c(Cl)c2)c1	99
CCCCn1c(C(C)Oc2ccc(Cl)cc2Cl)nc2cc(S(N)(=O)=O)ccc21 (stereo not given)	94
CC(OC(=O)c1ccc(C(=O)NCC2CC2)cc1)C(C)(C)C (stereo not given)	93
O=C(Nc1cc(F)cc(-c2cccnc2)c1)c1ccc2c(=O)n(Cc3ccccc3)cnc2c1	98
O=C(Nc1ccc(Cl)c(-c2nc3ccccc3[nH]2)c1)c1ccc(-c2ccc(Cl)cc2)o1	89
CN1CCc2cc(NC(=O)c3cc4ccccc4s3)cc(-c3ccccc3)c2CC1.Cl	91
CCN(CC)Cc1cc(Nc2ccnc3cc(Cl)ccc23)ccc1O.Cl.Cl.Cl	100
CCN(CC)CC(O)c1cc(-c2ccc(OC)cc2)nc2cc(Cl)ccc12.Cl (stereo not given)	99

SMILES	Inhibition [%]
Cc1cccc2nc(-c3cccc(-c4cccc(NC(=O)Nc5ccc(Cl)c(Cl)c5)c4)c3)[nH]c12	100
CCNc1cc(C)nc(Nc2ccc(NC(=O)C3CCCC3)cc2)n1	99
COc1cccc2cc(C(=O)N[C@@H](CC(C)C)C(=O)N[C@H](/C=N/NC(=O)OC(C)(C)C)CC(=O)OC(C)(C)C)oc12	85
O=C(Nc1ccc(Cl)cc1)c1cccc(S(=O)(=O)NC2CCN(CC3CCCCC3)C2)c1.O=C(O)C(F)(F)F (stereo not given)	90
N#Cc1ccc(-c2ccc(C(=O)NC3CCN(CCN4CCc5c(cccc5C(F)(F)F)C4)CC3)cc2)cc1	98
COc1ccc2nccc([C@@H](O)CN3CCC(NC(=O)/C=C/c4cccc(NC(C)=O)c4)CC3)c2c1	90
CCN(CC)CCNc1nccc(N(C)c2ccc(NC(=O)Nc3cc(C(F)(F)F)ccc3F)cc2)n1.O=C(O)C(F)(F)F	97
CCOc1ccc(-c2nonc2NC(=O)c2cccc(Cl)c2)cc1OCC	100
N#Cc1cccc(NC(=O)Nc2cccc(-c3cccc(-c4nc5ccccc5[nH]4)c3)c2)c1	100
Nc1nc(N)c2cc(NC(=O)c3ccc(Cl)c(Cl)c3)ccc2n1	100
COc1cc2nc(N[C@@H](CO)c3ccccc3)nc(NCc3ccccc3)c2cc1OC	100
Cl.c1cc(CNC2Cc3ccccc3C2)cc(-c2cnc(N3CCNCC3)nc2)c1	93
O=C(Nc1cccc(CN2CCCN(Cc3ccsc3)CC2)c1)c1cc2ccccc2s1.O=C(O)C(F)(F)F	96
CCCNCc1c(O)ccc2c(CNCCC)c(O)ccc12.Cl	100
Cc1ccc(S(=O)(=O)N2CCN(C(=O)c3cc(-c4cccs4)n[nH]3)CC2)c(C)c1	85
COc1ccc(CNC2CCN(C)CC2)cc1-c1ccc(S(=O)(=O)NCCN2CCCC2)s1.O=C(O)C(F)(F)F	90
CCCc1c(C(=O)Nc2ccc3c(c2)CCN(C2CCC2)CC3)cnn1-c1ccc(Cl)cc1.O=C(O)C(F)(F)F	92
O=C(O)C(F)(F)F.O=c1ccc2ccc(F)c3c2n1CC3CN1CCC(NCc2cccc(-c3ccccc3F)c2)CC1 (stereo not given)	100
Oc1cc(NC[C@@H]2CCC[C@@H]2NCc2ccc(Cl)c(Cl)c2)nc2ccccc12	100
CN1CCN(CCCNCc2ccccc2-c2cccc(CNCc3ccc4c(c3)OCO4)c2)CC1.O=C(O)C(F)(F)F	100

Each compound was assayed on Plasmodium falciparum (assay: GSK_TCMDC: Inhibition of Plasmodium falciparum Dd2 in whole red blood cells, using parasite LDH activity as an index of growth. Test compounds present at 2uM).
Format: functional

SMILES	Inhibition [%]
COc1cccc(C(=O)C2CC2CN(C)CC(O)c2cc(C)c(OC)cc2C)c1.O=C(O)C(F)(F)F (stereo not given)	73
O=C(Nc1cccc(-c2ccc(-c3nc4ccccc4[nH]3)cc2)c1)c1cnn2cccnc12	1
CC(C)CNCc1cccc(-c2cccc(CNc3ccc4ncccc4c3)c2)c1.O=C(O)C(F)(F)F	28
Cc1cccc2nc(-c3cccc(-c4ccc(NC(=O)Cc5ccon5)cc4)c3)[nH]c12	38
CCOc1cc(C=NNc2nc(C)cc(-n3nc(C)cc3C)n2)ccc1O	52
COc1cc(Nc2nccc(N3CCC(NC(=O)C4COc5ccccc5O4)C3)n2)cc(OC)c1OC (stereo not given)	58
COc1cc(NC(=O)c2sc(-c3ccc(Cl)cc3)cc2NC(=O)c2cccc(N(C)C)c2)ccc1OCCN1CCCC1	67
Cl.Oc1ccc2[nH]c(-c3cccs3)nc2c1CN1CCC(N2CCCC2)CC1	13
CC1CCCN1Cc1cccc(-c2ccc(C(=O)NCCOc3ccccc3)s2)c1.O=C(O)C(F)(F)F (stereo not given)	0
Cl.N=c1n(CCN2CCCCC2)c2ccccc2n1CC(O)c1ccc(Cl)c(Cl)c1 (stereo not given)	97
Cc1cccc2nc(-c3ccc(-c4cccc(NC(=O)C(=O)c5cccn5C)c4)cc3)[nH]c12	17
CN1CCN(Cc2nc(-c3ccc4c(Nc5ccc(F)c(O)c5)ccnc4c3)cs2)CC1	100
O=C(NC1CCCCCC1)[C@@H]1CCCN1C(=O)c1ccc(O)c(-c2ccc(Cl)c(Cl)c2)c1	98
CCCCn1c(C(C)Oc2ccc(Cl)cc2Cl)nc2cc(S(N)(=O)=O)ccc21 (stereo not given)	45
CC(OC(=O)c1ccc(C(=O)NCC2CC2)cc1)C(C)(C)C (stereo not given)	86
O=C(Nc1cc(F)cc(-c2cccnc2)c1)c1ccc2c(=O)n(Cc3ccccc3)cnc2c1	11
O=C(Nc1ccc(Cl)c(-c2nc3ccccc3[nH]2)c1)c1ccc(-c2ccc(Cl)cc2)o1	22
CN1CCc2cc(NC(=O)c3cc4ccccc4s3)cc(-c3ccccc3)c2CC1.Cl	11
CCN(CC)Cc1cc(Nc2ccnc3cc(Cl)ccc23)ccc1O.Cl.Cl.Cl	99
CCN(CC)CC(O)c1cc(-c2ccc(OC)cc2)nc2cc(Cl)ccc12.Cl (stereo not given)	98

SMILES	Inhibition [%]
Cc1cccc2nc(-c3cccc(-c4cccc(NC(=O)Nc5ccc(Cl)c(Cl)c5)c4)c3)[nH]c12	96
CCNc1cc(C)nc(Nc2ccc(NC(=O)C3CCCC3)cc2)n1	69
COc1cccc2cc(C(=O)N[C@@H](CC(C)C)C(=O)N[C@H](/C=N/NC(=O)OC(C)(C)C)CC(=O)OC(C)(C)C)oc12	57
O=C(Nc1ccc(Cl)cc1)c1cccc(S(=O)(=O)NC2CCN(CC3CCCCC3)C2)c1.O=C(O)C(F)(F)F (stereo not given)	41
N#Cc1ccc(-c2ccc(C(=O)NC3CCN(CCN4CCc5c(cccc5C(F)(F)F)C4)CC3)cc2)cc1	51
COc1ccc2nccc([C@@H](O)CN3CCC(NC(=O)/C=C/c4cccc(NC(C)=O)c4)CC3)c2c1	60
CCN(CC)CCNc1nccc(N(C)c2ccc(NC(=O)Nc3cc(C(F)(F)F)ccc3F)cc2)n1.O=C(O)C(F)(F)F	25
CCOc1ccc(-c2nonc2NC(=O)c2cccc(Cl)c2)cc1OCC	99
N#Cc1cccc(NC(=O)Nc2cccc(-c3cccc(-c4nc5ccccc5[nH]4)c3)c2)c1	96
Nc1nc(N)c2cc(NC(=O)c3ccc(Cl)c(Cl)c3)ccc2n1	83
COc1cc2nc(N[C@@H](CO)c3ccccc3)nc(NCc3ccccc3)c2cc1OC	71
Cl.c1cc(CNC2Cc3ccccc3C2)cc(-c2cnc(N3CCNCC3)nc2)c1	65
O=C(Nc1cccc(CN2CCCN(Cc3ccsc3)CC2)c1)c1cc2ccccc2s1.O=C(O)C(F)(F)F	29
CCCNCc1c(O)ccc2c(CNCCC)c(O)ccc12.Cl	9
Cc1ccc(S(=O)(=O)N2CCN(C(=O)c3cc(-c4cccs4)n[nH]3)CC2)c(C)c1	81
COc1ccc(CNC2CCN(C)CC2)cc1-c1ccc(S(=O)(=O)NCCN2CCCC2)s1.O=C(O)C(F)(F)F	1
CCCc1c(C(=O)Nc2ccc3c(c2)CCN(C2CCC2)CC3)cnn1-c1ccc(Cl)cc1.O=C(O)C(F)(F)F	12
O=C(O)C(F)(F)F.O=c1ccc2ccc(F)c3c2n1CC3CN1CCC(NCc2cccc(-c3ccccc3F)c2)CC1 (stereo not given)	6
Oc1cc(NC[C@@H]2CCC[C@@H]2NCc2ccc(Cl)c(Cl)c2)nc2ccccc12	75
CN1CCN(CCCNCc2ccccc2-c2cccc(CNCc3ccc4c(c3)OCO4)c2)CC1.O=C(O)C(F)(F)F	7
